In ChEMBL document CHEMBL3433997, “St. Jude Leishmania screening dataset” (2016):

Experiments:
Type in all cases: functional
[1] = target: Solute carrier family 2, facilitated glucose transporter member 1 (Homo sapiens) (UniProt P11166); assay: ST_JUDE_LEISH: Cytotoxicity at 2uM final concentration against transgenic Leishmania Mexicana promastigotes LmGLUT1 that are glucose transport deficient and complemented with the human glucose transporter GLUT1. Activity is measured by DNA content using SYBR green in vitro
Solute carrier family 2, facilitated glucose transporter member 1 (Homo sapiens), sequence (P11166 whole entry): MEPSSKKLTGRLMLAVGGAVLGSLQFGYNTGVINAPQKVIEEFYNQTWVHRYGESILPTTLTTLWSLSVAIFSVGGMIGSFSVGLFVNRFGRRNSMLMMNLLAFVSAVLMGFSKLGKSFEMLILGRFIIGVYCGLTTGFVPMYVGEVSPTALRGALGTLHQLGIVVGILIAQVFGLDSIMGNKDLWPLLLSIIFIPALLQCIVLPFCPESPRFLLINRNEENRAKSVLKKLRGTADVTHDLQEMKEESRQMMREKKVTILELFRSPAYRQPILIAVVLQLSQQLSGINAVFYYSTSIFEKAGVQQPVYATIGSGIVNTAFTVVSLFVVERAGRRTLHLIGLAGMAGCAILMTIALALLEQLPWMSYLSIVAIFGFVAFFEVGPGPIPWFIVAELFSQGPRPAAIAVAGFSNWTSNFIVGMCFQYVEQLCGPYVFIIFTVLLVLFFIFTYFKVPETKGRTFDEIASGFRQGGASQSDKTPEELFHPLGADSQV

[2] = target: Hexose transporter 1 (Plasmodium falciparum) (UniProt O97467); assay: ST_JUDE_LEISH: Cytotoxicity at 2uM final concentration against transgenic Leishmania Mexicana promastigotes LmPfHT that are glucose transport deficient and complemented with the Plasmodium falciparum hexose transporter. Activity is measured by DNA content using SYBR green in vitro
[3] = target: Glucose transporter (Leishmania mexicana) (UniProt O61059); assay: ST_JUDE_LEISH: Cytotoxicity at 2uM final concentration against transgenic Leishmania Mexicana promastigotes LmGT2 that are glucose transport deficient and complemented with the L. Mexicana glucose transporter 2. Activity is measured by DNA content using SYBR green in vitro

SMILES	inhibition [1] [%]	inhibition [2] [%]	inhibition [3] [%]
COc1cccc(C(=O)Nc2ccc(S(=O)(=O)c3cc4c(cc3OC)CCN(C)CC4)cc2)c1	1.6	-0.4	1.23
CN(C)CC(=O)Nc1cccc(Nc2nccc(NCC(O)c3ccccc3)n2)c1 (stereo not drawn)	1.36	0.33	-0.94
Cn1cncc1CCCN(Cc1ccc(-c2ccc(C(F)(F)F)cc2)cc1)C(=O)Cn1c(CCc2cccc(F)c2F)cc(=O)c2cccnc21	2.28	2.54	1.5
COCCNCc1cccc(-c2ccccc2CN(C(=O)c2ccc3c(c2)OCO3)c2ccc(OC)cc2)c1	4.69	4.93	3.25
Oc1ccc(CCNCCCCNCCc2ccc(Cl)cc2)cc1O	-1.52	1.57	-2.55
N=C(NCCc1c[nH]c2ccccc12)NCc1ccccc1Cl	-1.93	-1.07	-1.16
CCCCCC(=O)N1CCOC(CCN2CCC(c3ccccc3)CC2)(c2ccc(Cl)c(Cl)c2)C1 (stereo not drawn)	2.57	3.27	0.92
COc1ccc(Nc2nccc(N3CCC(NC(=O)c4cc5ccccc5s4)C3)n2)cc1 (stereo not drawn)	-3.12	1.28	-1.61
Oc1ccc(Nc2nc(N3CCCC3)c3ccccc3n2)cc1	2.69	1.64	-0.61
CN(CCCN(C)c1cc(NC(=O)c2cccc(F)c2)ccn1)Cc1cccc(O)c1	-2.2	0.99	-0.68
CCCN(CCCCCCNCCc1ccc(Cl)cc1)CCc1ccc(O)c(O)c1	-4.9	-1.72	-4.57
CN(C)CCNCc1ccc(-c2cccc(-c3nc4ccccc4[nH]3)c2)cc1	10.5	8.93	8.27
COc1cccc(OCC2CCCN(CCCCNC(=O)c3ccc(NC(=O)c4ccc(Cl)cc4)cc3)C2)c1 (stereo not drawn)	-2.42	1.68	-1.92
CCOc1cc(C(=O)NC2CCN(Cc3ccccc3)C2)ccc1-c1nc2cc(Cl)ccc2[nH]1 (stereo not drawn)	6.92	3.47	6.92
CCN(CC)CCN(Cc1ccc(-c2ccc(C(F)(F)F)cc2)cc1)C(=O)Cn1c(CCc2ccc(F)cc2)nc(=O)c2sccc21	2.57	1.22	2.92
Cc1ccc(Oc2c(-c3ccccc3CN3CCCC3CN(C)C)cnn(C)c2=O)cn1 (stereo not drawn)	6.33	4.63	5.57
CCCOc1cc(OCCC)cc(-c2cc(=O)c3ccccc3[nH]2)c1	0.94	6.37	3.56
Cc1cccc2nc(-c3ccc(-c4cccc(NC(=O)CN5CCN(C)CC5)c4)s3)[nH]c12	-0.82	-1.13	2.66

SMILES	inhibition [1] [%]	inhibition [2] [%]	inhibition [3] [%]
O=[N+]([O-])c1cccc(CNCC2CCN(Cc3ccc(C(F)(F)F)cc3)CC2)c1	0.44	5.74	6.41
COc1cccc(NC(=O)Cn2c(C)c(C#N)c3ccccc32)c1	3.53	5	3.36
COc1ccc2ccc(F)c(CC(=O)N3CCOC(CNCc4cccc(-c5ccc(F)cc5)n4)C3)c2n1 (stereo not drawn)	-1.79	0.05	-0.12
CCCCCCN1CCC(NCc2ccc(CN(C)C)cc2)CC1	0.45	2.27	-7.52
COc1cc(NC(=O)N2CCOC(CCN3CCC(c4ccccc4)CC3)(c3ccc(Cl)c(Cl)c3)C2)cc(OC)c1OC (stereo not drawn)	3.7	2.95	1.05
CCCCN(CCCC)Cc1cc(N(C)c2ccc([N+](=O)[O-])cn2)ccc1O	2.39	-0.26	1.69
CCc1c[nH]c2c(N(c3ccccc3)S(C)(=O)=O)cc(C(=O)N[C@@H](Cc3ccccc3)[C@H](O)CNCc3cccc(C(F)(F)F)c3)cc12	1.52	1.54	-2.38
Cc1[nH]c(C)c(-c2ccc(Oc3ccccc3)cc2)c(=O)c1Br	1.44	1.17	-0.53
O=c1ccccn1CCCC1CCCCN1 (stereo not drawn)	12.2	12.2	13.5
Cc1[nH]c(C)c(-c2ccc(-c3ccc(Cl)cc3)nc2)c(=O)c1Br	-0.04	-0.24	-1.28
Cc1[nH]c(C)c(C(F)(F)F)c(=O)c1-c1ccc(Oc2ccc(OC(F)(F)F)cc2)cc1	2.24	2.31	0.52
COc1ccc(-c2cccc(NC(=O)c3ccc(C#N)cc3)c2)cc1CN1CCCN(C)CC1	3.34	2.59	0.9
O=C(Nc1cccc(C(F)(F)F)c1)c1cccc2nc(C(F)(F)F)[nH]c12	19.4	24.2	15
CN(C)CCOc1ccc(-c2cc(-c3ccncc3)c(-c3ccc(Cl)c(O)c3)[nH]2)cc1	1.45	1.71	1.4
CC(C)(C(=O)Nc1ccc(C2CCC(NCC3CC3)CC2)c(Cl)c1)c1cccc(OC(F)F)c1 (stereo not drawn)	9.94	8.75	9.65
O=C(Nc1cccc(-c2ccc(-c3nc4ccccc4[nH]3)cc2)c1)Nc1ccc2c(c1)OCO2	1.14	1.8	0.06
COc1ccc(-c2ccc(Nc3cccc(S(=O)(=O)CCN4CCC(CCN(C)C)CC4)c3)nc2)cn1	-2.17	-1.68	1.63
CN(C)CCNc1cc(-c2ccc3ccccc3c2)nc2ccccc12	1.3	2.94	-0.48
